This is an account of results in ChEMBL document CHEMBL1201862, “PubChem BioAssay data set” (2004).

In all, about 57,000 sequences went through this assay and about 2,900 (5.1%) were called active. Cut-off read from the data, not from the text of the source: active = GI50 up to about 1.1 µM and inactive = higher. Not all results are given here. Measured potencies and affinities stand elsewhere.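 Protocol summary: plate cells (96-well), add compound at 5 concentrations, incubate 48 h, interpolate endpoints linearly. At the GI50, growth is halved.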

The subject of this assay is SNB-19. The assay is described as follows: NCI tumour cell line growth inhibition, 48 h.
Take “[Bis(aminomethyl)ethylmethylsilane]tetrachloroplatinum(IV), CHEMBL2146192”: the GI50 was 5.37 µM.
Take “[Bis(aminomethyl)tetramethylenesilane]tetrachloropaltinum(IV), CHEMBL2146189”: the GI50 was 12.9 µM.
With “[Bis(aminomethyl)diethylsilane]tetrachloroplatinum(IV), CHEMBL2146203” the figure was 4.05 µM.
As for “[Bis(aminomethyl)tetramethylenesilane]dichloropaltinum(II), CHEMBL2146205”, the GI50 stood at 47.5 µM.
With “mu-(1,7-nanodiamine-N,N')bis-(cis-aminedichloroplatimum (II)), CHEMBL2146215” the figure was 39.1 µM.
To “[Bis(aminomethyl)pentamethylenesilane]dichloropaltinum(II), CHEMBL2146202” belongs 2.79 µM.
The substance “[Bis(aminomethyl)dimethylsilane]tetrachloroplatinum(IV), CHEMBL2146190” came in with a GI50 of 8.77 µM.
With CISPLATIN, CHEMBL11359 the figure was 3.19 µM; with “[Bis(aminomethyl)pentamethylenesilane]tetrachloropaltinum(IV), CHEMBL2146204”, 8.02 µM.
As for “cis-Bis[[(trimethylsilyl)methyl]amino]tetrachloroplatinum(IV), CHEMBL2146191”, the GI50 came out at 12.4 µM.
To “[Bis(aminomethyl)dimethylsilane]dichloroplatinum (II), CHEMBL2146201” belongs 24.4 µM.
